Results as given in the supplement of paper PMC11732987, “Enantioselective OTUD7B fragment discovery through chemoproteomics screening and high-throughput optimisation” (Communications Chemistry, 2025).

Columns and labels:
Test in all cases: log2 ratio of Biotin-Ahx-Ub-VS probe labelling (fragment/DMSO); higher = less target engagement (more negative = stronger competition), active = hit call of the paper (q ≤ 0.05, log2 ratio ≤ -1)
Conditions in all cases: compound concentration: 200 uM; treatment time: 3 h
USP19 = molecular target: T1, USP19 (UniProt O94966)
T1 sequence (whole entry): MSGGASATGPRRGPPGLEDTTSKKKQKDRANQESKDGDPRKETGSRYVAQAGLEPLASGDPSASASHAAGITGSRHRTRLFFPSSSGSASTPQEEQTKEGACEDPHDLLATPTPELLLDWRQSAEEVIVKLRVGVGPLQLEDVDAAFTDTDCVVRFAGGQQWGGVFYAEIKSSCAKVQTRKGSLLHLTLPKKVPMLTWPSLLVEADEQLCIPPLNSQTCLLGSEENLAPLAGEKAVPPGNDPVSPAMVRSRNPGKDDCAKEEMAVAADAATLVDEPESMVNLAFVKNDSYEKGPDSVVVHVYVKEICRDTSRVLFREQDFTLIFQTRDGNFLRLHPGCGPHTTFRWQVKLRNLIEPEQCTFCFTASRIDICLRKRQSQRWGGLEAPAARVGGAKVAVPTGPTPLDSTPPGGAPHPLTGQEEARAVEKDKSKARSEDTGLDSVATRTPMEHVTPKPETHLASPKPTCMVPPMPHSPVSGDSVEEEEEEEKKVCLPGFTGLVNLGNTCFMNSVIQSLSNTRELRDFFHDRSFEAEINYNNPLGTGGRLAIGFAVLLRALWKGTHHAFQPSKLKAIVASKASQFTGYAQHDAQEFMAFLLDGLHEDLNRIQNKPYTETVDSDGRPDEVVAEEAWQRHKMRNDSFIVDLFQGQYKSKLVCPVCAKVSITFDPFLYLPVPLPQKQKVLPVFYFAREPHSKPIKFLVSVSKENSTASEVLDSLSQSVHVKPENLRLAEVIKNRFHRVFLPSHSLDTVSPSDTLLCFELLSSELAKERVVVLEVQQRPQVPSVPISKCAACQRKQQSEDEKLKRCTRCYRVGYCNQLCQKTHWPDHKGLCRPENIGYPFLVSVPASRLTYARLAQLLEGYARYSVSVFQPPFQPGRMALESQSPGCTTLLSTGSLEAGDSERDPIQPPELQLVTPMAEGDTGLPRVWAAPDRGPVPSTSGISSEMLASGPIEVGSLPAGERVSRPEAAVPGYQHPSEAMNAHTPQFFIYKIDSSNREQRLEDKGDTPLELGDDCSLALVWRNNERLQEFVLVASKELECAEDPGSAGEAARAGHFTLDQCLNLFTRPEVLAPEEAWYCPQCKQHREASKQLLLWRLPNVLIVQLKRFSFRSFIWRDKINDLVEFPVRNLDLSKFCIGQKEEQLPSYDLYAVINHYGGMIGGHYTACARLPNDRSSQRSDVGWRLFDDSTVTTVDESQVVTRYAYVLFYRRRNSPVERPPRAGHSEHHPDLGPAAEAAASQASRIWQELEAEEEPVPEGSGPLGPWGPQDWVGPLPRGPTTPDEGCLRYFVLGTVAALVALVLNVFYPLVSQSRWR
Summary of the method: (§1)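 The table lists average log2 ratios of fragment over vehicle, from an unpaired t-test on global-median-normalised Spectronaut label-free quantities. Proteins with ≥2 unique peptides were used. Samples were HEK293T lysate (495 µg) treated in triplicate with fragment at 200 µM or vehicle for 3 h, then with Biotin-Ahx-Ub-VS (0.5 µM final) for 1 h, with labelled DUBs NeutrAvidin-enriched and run by diaPASEF LC-MS/MS.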

USP22 = molecular target: T2, USP22 (UniProt Q9UPT9)
T2 sequence (whole entry): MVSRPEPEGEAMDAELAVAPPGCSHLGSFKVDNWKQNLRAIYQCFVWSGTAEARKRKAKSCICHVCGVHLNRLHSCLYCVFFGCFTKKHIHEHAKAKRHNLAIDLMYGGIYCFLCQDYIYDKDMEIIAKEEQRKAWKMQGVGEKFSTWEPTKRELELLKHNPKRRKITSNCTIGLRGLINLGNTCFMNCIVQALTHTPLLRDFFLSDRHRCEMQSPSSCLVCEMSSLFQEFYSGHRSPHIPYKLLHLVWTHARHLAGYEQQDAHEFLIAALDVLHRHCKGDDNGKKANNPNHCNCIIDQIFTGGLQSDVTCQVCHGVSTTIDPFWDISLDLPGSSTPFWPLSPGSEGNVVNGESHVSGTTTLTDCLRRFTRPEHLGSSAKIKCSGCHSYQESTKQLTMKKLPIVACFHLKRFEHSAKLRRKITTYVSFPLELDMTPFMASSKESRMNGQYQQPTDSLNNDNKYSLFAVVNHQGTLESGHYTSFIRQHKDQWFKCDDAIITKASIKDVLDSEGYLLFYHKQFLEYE
Summary of the method: as §1

USP24 = USP24 (UniProt Q9UPU5)
Summary of the method: as §1

USP25 = molecular target: T3, USP25 (UniProt Q9UHP3)
T3 sequence (whole entry): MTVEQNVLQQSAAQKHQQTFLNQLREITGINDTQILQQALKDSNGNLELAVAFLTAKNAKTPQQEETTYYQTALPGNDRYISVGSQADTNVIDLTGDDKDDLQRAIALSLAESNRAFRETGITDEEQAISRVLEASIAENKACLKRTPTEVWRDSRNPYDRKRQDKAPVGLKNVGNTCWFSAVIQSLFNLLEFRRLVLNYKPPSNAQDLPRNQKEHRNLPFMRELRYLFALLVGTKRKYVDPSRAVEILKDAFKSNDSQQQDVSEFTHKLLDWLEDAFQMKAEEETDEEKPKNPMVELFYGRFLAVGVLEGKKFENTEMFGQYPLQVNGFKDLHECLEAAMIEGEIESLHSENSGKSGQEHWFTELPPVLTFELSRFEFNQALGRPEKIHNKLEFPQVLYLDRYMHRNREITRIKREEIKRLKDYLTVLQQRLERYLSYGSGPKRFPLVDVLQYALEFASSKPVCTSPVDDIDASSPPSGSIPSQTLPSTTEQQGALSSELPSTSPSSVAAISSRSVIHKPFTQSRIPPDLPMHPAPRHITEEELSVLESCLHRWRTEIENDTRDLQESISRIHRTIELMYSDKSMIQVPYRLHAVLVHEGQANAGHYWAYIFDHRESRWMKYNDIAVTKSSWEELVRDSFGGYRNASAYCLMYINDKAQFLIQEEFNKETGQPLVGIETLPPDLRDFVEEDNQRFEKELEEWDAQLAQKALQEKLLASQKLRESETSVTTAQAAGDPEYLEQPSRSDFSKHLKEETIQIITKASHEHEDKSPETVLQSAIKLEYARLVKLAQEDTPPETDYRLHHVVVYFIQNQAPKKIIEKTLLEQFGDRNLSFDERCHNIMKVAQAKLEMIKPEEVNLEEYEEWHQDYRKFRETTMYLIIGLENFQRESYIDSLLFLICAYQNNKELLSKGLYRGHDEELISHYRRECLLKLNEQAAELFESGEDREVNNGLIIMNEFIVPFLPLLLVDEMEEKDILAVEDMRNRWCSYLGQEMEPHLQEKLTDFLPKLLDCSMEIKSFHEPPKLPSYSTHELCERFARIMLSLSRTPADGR
Summary of the method: as §1

USP28 = molecular target: T4, USP28 (UniProt Q96RU2)
T4 sequence (whole entry): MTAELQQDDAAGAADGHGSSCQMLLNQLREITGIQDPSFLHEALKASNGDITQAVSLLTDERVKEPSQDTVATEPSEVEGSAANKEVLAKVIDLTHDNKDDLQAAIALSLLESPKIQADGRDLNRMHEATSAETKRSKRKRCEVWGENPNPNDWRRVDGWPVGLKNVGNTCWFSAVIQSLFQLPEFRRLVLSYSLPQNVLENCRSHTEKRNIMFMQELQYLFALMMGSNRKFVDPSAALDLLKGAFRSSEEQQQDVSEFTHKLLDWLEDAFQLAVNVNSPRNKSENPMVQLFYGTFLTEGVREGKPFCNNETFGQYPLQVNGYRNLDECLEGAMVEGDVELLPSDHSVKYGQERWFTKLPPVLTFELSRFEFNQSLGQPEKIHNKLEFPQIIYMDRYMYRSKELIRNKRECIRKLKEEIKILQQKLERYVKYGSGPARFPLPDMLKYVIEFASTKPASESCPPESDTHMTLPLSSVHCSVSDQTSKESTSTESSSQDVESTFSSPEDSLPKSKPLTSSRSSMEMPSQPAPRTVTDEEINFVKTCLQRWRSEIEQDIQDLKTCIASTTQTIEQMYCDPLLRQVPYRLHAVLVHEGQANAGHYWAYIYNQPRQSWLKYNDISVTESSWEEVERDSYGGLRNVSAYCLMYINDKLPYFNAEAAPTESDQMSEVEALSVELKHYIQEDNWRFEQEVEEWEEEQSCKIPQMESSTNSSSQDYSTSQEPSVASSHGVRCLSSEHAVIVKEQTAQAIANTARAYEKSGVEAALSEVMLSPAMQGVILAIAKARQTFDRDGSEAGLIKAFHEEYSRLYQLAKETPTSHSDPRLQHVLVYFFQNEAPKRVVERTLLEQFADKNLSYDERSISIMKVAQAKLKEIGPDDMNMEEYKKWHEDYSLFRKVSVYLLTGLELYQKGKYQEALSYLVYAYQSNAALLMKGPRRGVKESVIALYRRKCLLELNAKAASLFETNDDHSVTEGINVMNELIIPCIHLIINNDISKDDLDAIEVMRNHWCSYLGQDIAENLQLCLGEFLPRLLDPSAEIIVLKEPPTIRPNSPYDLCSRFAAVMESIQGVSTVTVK
Summary of the method: as §1

Measured: log2 ratio of Biotin-Ahx-Ub-VS probe labelling

Sequence of USP24 (Q9UPU5 whole entry): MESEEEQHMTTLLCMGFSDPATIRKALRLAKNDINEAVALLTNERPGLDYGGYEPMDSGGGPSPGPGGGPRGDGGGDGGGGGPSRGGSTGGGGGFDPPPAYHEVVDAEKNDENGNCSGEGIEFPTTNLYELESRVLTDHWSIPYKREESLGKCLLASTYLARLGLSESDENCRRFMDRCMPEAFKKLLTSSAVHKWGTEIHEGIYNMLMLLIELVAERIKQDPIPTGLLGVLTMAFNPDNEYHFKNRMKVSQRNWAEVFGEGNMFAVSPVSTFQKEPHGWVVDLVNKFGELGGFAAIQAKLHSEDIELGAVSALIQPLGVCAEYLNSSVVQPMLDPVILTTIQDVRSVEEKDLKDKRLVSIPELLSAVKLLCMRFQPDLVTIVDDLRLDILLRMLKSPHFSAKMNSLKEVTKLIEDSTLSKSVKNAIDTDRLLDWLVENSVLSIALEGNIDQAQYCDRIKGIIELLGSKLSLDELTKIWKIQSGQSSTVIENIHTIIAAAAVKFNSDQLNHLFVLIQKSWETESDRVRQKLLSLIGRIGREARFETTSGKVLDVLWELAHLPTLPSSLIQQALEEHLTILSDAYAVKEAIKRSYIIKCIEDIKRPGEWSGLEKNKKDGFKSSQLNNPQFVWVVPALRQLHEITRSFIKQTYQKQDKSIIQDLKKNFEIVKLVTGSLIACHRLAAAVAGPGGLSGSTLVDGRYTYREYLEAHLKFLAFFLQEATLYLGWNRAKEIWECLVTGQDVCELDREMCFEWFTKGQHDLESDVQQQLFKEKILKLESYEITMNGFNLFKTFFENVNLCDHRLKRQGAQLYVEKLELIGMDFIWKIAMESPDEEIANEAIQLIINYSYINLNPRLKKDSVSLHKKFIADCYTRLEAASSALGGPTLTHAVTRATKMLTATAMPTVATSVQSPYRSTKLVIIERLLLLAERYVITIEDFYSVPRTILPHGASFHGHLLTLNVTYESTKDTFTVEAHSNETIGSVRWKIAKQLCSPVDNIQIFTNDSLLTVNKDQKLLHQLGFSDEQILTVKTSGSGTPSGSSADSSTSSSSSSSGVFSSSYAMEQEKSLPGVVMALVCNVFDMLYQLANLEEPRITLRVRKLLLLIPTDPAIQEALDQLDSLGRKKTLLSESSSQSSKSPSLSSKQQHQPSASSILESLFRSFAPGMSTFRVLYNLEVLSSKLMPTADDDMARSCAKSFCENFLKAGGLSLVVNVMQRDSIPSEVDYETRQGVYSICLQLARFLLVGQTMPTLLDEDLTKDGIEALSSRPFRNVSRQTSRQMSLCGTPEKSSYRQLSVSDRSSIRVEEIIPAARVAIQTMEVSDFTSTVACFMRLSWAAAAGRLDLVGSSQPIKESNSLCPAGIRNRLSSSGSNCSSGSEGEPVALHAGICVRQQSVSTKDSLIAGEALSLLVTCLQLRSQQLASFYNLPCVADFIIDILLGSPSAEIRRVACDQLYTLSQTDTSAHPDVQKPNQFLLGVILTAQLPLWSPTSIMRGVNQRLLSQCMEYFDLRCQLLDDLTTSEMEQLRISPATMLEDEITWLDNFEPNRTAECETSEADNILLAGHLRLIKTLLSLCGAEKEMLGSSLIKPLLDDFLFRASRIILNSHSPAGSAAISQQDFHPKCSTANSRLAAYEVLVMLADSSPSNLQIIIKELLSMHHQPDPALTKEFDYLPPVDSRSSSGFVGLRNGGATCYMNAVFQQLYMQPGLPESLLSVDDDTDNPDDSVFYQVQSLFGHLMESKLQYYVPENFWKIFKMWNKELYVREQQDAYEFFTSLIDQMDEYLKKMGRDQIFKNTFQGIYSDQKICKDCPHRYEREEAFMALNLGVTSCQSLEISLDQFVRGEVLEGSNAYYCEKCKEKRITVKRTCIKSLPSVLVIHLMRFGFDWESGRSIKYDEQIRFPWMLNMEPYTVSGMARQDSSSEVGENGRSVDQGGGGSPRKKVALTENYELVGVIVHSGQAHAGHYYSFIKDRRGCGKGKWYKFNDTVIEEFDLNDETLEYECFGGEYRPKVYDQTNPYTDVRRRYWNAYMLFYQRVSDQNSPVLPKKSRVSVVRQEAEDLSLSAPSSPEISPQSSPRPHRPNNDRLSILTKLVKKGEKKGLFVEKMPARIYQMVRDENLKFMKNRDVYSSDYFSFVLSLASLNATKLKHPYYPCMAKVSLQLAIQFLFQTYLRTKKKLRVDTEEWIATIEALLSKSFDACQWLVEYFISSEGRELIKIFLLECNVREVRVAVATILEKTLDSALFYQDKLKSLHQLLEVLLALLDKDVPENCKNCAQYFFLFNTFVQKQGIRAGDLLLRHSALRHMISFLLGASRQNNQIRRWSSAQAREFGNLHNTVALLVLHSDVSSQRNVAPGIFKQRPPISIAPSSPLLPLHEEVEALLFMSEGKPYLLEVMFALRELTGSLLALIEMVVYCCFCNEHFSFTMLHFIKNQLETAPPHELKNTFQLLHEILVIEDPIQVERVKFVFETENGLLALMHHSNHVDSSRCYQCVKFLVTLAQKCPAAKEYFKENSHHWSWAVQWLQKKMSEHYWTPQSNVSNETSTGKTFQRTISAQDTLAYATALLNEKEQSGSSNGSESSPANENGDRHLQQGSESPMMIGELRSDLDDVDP

Cc1cccc2nc(CCNC(=O)CCl)cn12.Cl
inactive: USP19 -0.242 | USP22 0.075 | USP24 -0.429 | USP25 -0.267 | USP28 -0.53
